About 83,000 compounds went through this panel and 20% of them were active in at least one assay; those are over-represented in the sample as a whole.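 Assay: single dose, 48 h. Readout: percent growth (0 = no net growth; negative = cell death). Active: <10.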 A number with no mark means an inactive call. Active and inactive are the calls of the source.
What follows are molecules tested on HL-60(TB) leukemia (assay: NCI-60 one-dose screen, 48 h (100 = growth as untreated, 0 = no growth, -100 = all killed)). Conditions: 10 µM unless noted.

**Q.** Which growth does the source give for `CCOC(=O)c1c(Nc2ccccc2)nn2c(N)c(C#N)c(-c3ccc(OC)cc3)nc12` here?
**A.** 112%

**Q.** `CC1(C)CC[C@]2(CN)CC[C@]3(C)C(=CC[C@@H]4[C@@]5(C)CCCNC(C)(C)[C@@H]5CC[C@]43C)[C@H]2C1` was tested. Which growth did it give?
**A.** 87%

**Q.** Which growth does the source give for `CCN1C(=O)N(CC)C2SC(N/N=C/c3ccc(OC)cc3)=NC21` (centres undefined) here?
**A.** -16.6% (active)

**Q.** With `C#C[C@]1(O)CC[C@H]2[C@@H]3CC=C4c5sc(N6CCN(C)CC6)nc5CC[C@]4(C)[C@H]3CC[C@@]21C` as the molecule, how does the growth read?
**A.** 6.2% (active)

**Q.** With `O=C(CCN1C(=O)/C(=C/c2ccccc2F)SC1=S)N1CCOCC1` as the molecule, how does the growth read?
**A.** 82.7%

**Q.** How did the growth turn out when `CCn1c(SCC(=O)Nc2cccc(C(=O)/C=C/c3ccc(Br)cc3)c2)nc2ccccc2c1=O` was run?
**A.** 84.7%

**Q.** `Clc1ccc(Cc2nnc3sc(-c4cccnc4)nn23)cc1` was tested. Which growth did it give?
**A.** 97.2%

**Q.** How did the growth turn out when `Cc1[nH]c(C(=O)Nc2ccc(C(=O)NCC3CCNCC3)cc2OC(C)C)c(Cl)c1Cl` was run?
**A.** 73.1%

**Q.** With `N/C(=N\c1nc2c(Cl)cccc2s1)C(Cl)(Cl)Cl` as the molecule, how does the growth read?
**A.** 25.5%

**Q.** With `Nc1nc(Nc2ccccc2SSc2ccccc2Nc2nc(N)nc(-c3cccc(Br)c3)n2)nc(-c2cccc(Br)c2)n1` as the molecule, how does the growth read?
**A.** 83%

**Q.** For `O=C(CCCCCCN1CC(=O)N2[C@@H](c3ccccc3Br)c3[nH]c4ccccc4c3C[C@H]2C1=O)NO`, which growth is on record?
**A.** 5.1% (active)

**Q.** `N#C/C(=C\c1ccc(N2CCCCC2)cc1)C(=O)Nc1sc2c(c1C#N)CCC2` was tested. Which growth did it give?
**A.** 98.7%

**Q.** `N#Cc1c(NC(=O)c2ccccc2C(F)(F)F)sc2c1CCC(=O)C2` was tested. Which growth did it give?
**A.** 3.87% (active)

**Q.** How did the growth turn out when `O=C1[C@H]2Cc3c([nH]c4ccccc34)[C@@H](c3ccc(Br)cc3)N2C(=O)CN1C1CCN(CC2CCCCC2)CC1` was run?
**A.** -70.6% (active)

**Q.** How did the growth turn out when `CNC(=O)c1cc(Oc2ccc3nc(NC(=O)c4cccc(OC(F)(F)F)c4)sc3c2)ccn1` was run?
**A.** 67.5%

**Q.** With `COC(=O)C1CN(S(=O)(=O)/N=C2\NC(=O)NC2=C(Cl)Cl)C1` as the molecule, how does the growth read?
**A.** 101%

**Q.** Which growth does the source give for `COc1ccc(/C=C2\SC(=Nc3cc(C)on3)NC2=O)cc1` here?
**A.** 94.6%

**Q.** Which growth does the source give for `CCc1cc(OC(=O)N2CCN(CCC(C)(COC(C)(C)C)COC(C)(C)C)CC2)ccc1Nc1cc(-c2ccc(-n3cccn3)cc2)[nH]n1` here?
**A.** 66.5%

**Q.** `NC1CC2(CCN(c3cnc(C(=O)Nc4cc(F)cc5cccnc45)cn3)CC2)C1` was tested. Which growth did it give?
**A.** 50.6%

**Q.** With `Cc1ccc(S(=O)(=O)NCCCNc2nc(Nc3ccc(N4CCN(C)CC4)cc3)nc3ccsc23)cc1` as the molecule, how does the growth read?
**A.** -50.9% (active)

**Q.** `Cc1ccc(-c2nnc3sc(C4=Cc5ccccc5OC=C4)nn23)cc1` was tested. Which growth did it give?
**A.** 85%

**Q.** With `CC[C@@H](CO)Nc1ccc2ncc(C#Cc3cncc(C(=O)Nc4ccc(CN5CCN(C)CC5)c(C(F)(F)F)c4)c3)n2n1` as the molecule, how does the growth read?
**A.** -27.3% (active)

**Q.** For `Oc1ccc(-c2nnc(SCc3ccc(O)c4ncccc34)o2)cc1`, which growth is on record?
**A.** 5.77% (active)

**Q.** With `Cc1cc(C(NC(=O)CCCCCNc2cccc3c2C(=O)N(C2CCC(=O)NC2=O)C3=O)c2ccc3c(c2)OC(F)(F)O3)c(O)c2ncccc12` (centres undefined) as the molecule, how does the growth read?
**A.** 19.7%

**Q.** Which growth does the source give for `C=C(C)C(=O)O[C@H]1C[C@@]2(C)OC(=CC2=O)/C(CO)=C\[C@H]2OC(=O)C(=C)[C@H]12` here?
**A.** -31.2% (active)

**Q.** Which growth does the source give for `CCN1C(=S)N(CC)C2C1N=C(SC)N2/N=C/C=C/c1ccccc1[N+](=O)[O-]` (centres undefined) here?
**A.** 84.3%

**Q.** Which growth does the source give for `Cc1ccc(C2CC(c3ccc(Nc4nc(NCCO)nc(Nc5ccc(Cl)cc5)n4)cc3)=Nc3c(N)nc(N)nc3N2)cc1` (centres undefined) here?
**A.** 10.2%

**Q.** For `C=C(C=O)[C@@H]1CC[C@]2(C)[C@H](C(=O)C=C3[C@H]4C[C@](C)(C(=O)OC)CC[C@]4(C)CC[C@]32C)[C@@]1(C)CCC#N`, which growth is on record?
**A.** -27.3% (active)

**Q.** With `O=C(N/N=C\c1ccc(Cl)cc1)c1ccc2nc(-c3ccc(Br)cc3)[nH]c2c1` as the molecule, how does the growth read?
**A.** 41.5%

**Q.** `COc1ccc(-c2nn(-c3ccc(S(C)(=O)=O)cc3)cc2/C=N/O)cc1` was tested. Which growth did it give?
**A.** 103%

**Q.** With `COc1cc(/C=C/C(=O)c2ccccc2)ccc1Oc1nc(NCCO)nc(N2CCOCC2)n1` as the molecule, how does the growth read?
**A.** 81.6%

**Q.** Which growth does the source give for `Cn1ccnc1C(=O)/C=C/c1ccc(CNC(=O)c2ccc(F)cc2)cc1` here?
**A.** -4.42% (active)

**Q.** Which growth does the source give for `CS(=O)(=O)Nc1cc(-c2ccc3ncc(C#N)c(NCc4ccccc4O)c3c2)cnc1Cl` here?
**A.** 12.4%

**Q.** Which growth does the source give for `O=C(CN1CCN(c2cc(=O)n(-c3ccccc3)c3ccccc23)CC1)Nc1ccc(F)cc1` here?
**A.** 47.7%
